Sfp inh = qHTS Assay for Inhibitors of Bacillus subtilis Sfp phosphopantetheinyl transferase (PPTase); Biochemical Sfp PPTase activity, qHTS; AID 1490, 2009; hit rate 3.5% among 310,000; 4'-phosphopantetheinyl transferase ffp (Bacillus subtilis), Q9F4F7; Potency, µM, inactives show largest response in the series, negative = inhibition, hits mostly inhibitors;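 also: the enzyme is Sfp with the accession as filed and its product quenches rhodamine fluorescence; 0% = enzyme reaction without inhibitor and -100% = no enzyme wells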
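Sfp 15 nM + cpd, 15 min RT; start w/ rhodamine-CoA 5 uM, BHQ-2-YbbR 12.5 uM (final); 50 mM Hepes pH 7.6, 10 mM MgCl2, 0.01% NP-40, 0.01% BSA; read 525/598 nm at 0 and 30 min.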
HP1b chromo inh = HTS for Inhibitors of HP1-beta Chromodomain Interactions with Methylated Histone Tails; Chromobox protein homolog 1 (Homo sapiens), P83916; AlphaScreen HP1-beta / biotin-H3K9me3 peptide binding; Potency, µM (titrated, usually from 114 µM), inactives show at the top dose activity change, negative = inhibition, actives largely listed as inhibitors; hit rate 0.56% among 390,000; also: nearly all actives have a fitted effect of over 70% in size
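AlphaScreen: HP1-beta (50 nM) preformed 30 min with biotin-H3(1-18)K9me3 peptide (50 nM) in PBS pH 7.4, 0.01% Tween-20. Compound added for 30 min at RT, then streptavidin donor/nickel chelate acceptor beads (10 ug/mL) for 30 min.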
L3MBTL1 block = qHTS Assay for the Inhibitors of L3MBTL1 | Lethal(3)malignant brain tumor-like protein 1 (Homo sapiens), Q9Y468 | AlphaScreen L3MBTL1–H3K9me1 peptide binding | Potency, µM (highest dose often 57.1 µM), for inactives: at the highest dose activity, negative = inhibition, usual class: inhibitors | hit rate 0.66% among 230,000 | AID 485360, 2010; also: % is scaled to controls: 0 for no effect and ±100 for the full control effect; nearly all actives have a fitted effect of over 60% in size
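Displacement of a biotinylated histone H3(1-15) peptide monomethylated at Lys9 (75 nM) from L3MBTL1 (50 nM) was measured by AlphaScreen after a 30 min room-temperature compound incubation; cefsulodin titration served as intraplate control.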
JMJD2A Tudor inh = qHTS Assay for Inhibitors of JMJD2A-Tudor Domain; Lysine-specific demethylase 4A (Homo sapiens), O75164; AlphaScreen JMJD2A-Tudor / H3K4me3 peptide binding; Potency, µM (top dose mostly 114 µM), for inactives: at the highest dose activity change, negative = inhibition, most hits filed as inhibitors; hit rate 4.4% among 390,000; AID 504339, 2011; also: % is scaled to controls: 0 for no effect and ±100 for the full control effect; nearly all actives have a fitted effect of over 50% in size
Target sequence (O75164 whole entry, looked up, the tested form may be a part): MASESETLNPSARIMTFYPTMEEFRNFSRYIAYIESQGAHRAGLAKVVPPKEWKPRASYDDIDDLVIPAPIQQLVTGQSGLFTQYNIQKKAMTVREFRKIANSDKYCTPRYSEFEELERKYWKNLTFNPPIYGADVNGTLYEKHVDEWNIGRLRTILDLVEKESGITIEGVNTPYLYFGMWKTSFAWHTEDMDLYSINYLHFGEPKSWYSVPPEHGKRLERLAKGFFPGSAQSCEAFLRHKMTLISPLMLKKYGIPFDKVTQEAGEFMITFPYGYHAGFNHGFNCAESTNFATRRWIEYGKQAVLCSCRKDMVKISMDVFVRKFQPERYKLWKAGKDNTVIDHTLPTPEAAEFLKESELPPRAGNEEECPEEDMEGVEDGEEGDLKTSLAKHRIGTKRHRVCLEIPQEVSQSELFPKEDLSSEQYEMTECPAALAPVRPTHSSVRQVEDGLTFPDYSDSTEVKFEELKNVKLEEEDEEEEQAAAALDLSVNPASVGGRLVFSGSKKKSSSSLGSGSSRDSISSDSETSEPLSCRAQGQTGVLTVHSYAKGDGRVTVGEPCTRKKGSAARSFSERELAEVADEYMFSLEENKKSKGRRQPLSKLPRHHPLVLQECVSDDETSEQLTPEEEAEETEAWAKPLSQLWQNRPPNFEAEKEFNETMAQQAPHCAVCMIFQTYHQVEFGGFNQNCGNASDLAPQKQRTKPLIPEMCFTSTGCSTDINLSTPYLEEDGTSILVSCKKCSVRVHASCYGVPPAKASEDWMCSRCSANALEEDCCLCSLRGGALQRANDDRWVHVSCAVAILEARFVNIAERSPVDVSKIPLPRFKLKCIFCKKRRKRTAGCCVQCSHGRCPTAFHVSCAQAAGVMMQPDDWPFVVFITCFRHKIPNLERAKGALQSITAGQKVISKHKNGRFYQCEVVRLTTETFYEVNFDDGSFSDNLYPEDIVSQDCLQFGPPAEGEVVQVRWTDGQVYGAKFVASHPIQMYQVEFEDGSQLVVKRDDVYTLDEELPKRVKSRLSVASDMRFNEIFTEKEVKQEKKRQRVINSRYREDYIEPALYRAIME
BAZ2B block = qHTS Assay for Inhibitors of BAZ2B; Potency, µM (highest dose often 114 µM), inactives show at the top dose activity change, negative = inhibition, hits mostly inhibitors; AlphaScreen BAZ2B-H3K14Ac peptide displacement; Bromodomain adjacent to zinc finger domain protein 2B (Homo sapiens), Q9UIF8; hit rate 4.4% among 360,000; also: % is scaled to controls: 0 for no effect and ±100 for the full control effect; nearly all actives have a fitted effect of over 60% in size
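Protein-peptide AlphaScreen: BAZ2B 50 nM, b-H3K14Ac 50 nM, 1x PBS pH 7.4 + 0.01% Tween-20. Preincubation 30 min RT; cpd 30 min RT (top 110 uM); beads 20 min RT, light-protected.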
G9a inh = qHTS Assay for Inhibitors of Histone Lysine Methyltransferase G9a; Histone-lysine N-methyltransferase EHMT2 (Homo sapiens), Q96KQ7; G9a H3K9 monomethylation, AlphaScreen, 2 h; Potency, µM (top dose mostly 102 µM), for the others: top-dose activity, negative = inhibition, most hits filed as inhibitors; hit rate 8.8% among 350,000; AID 504332, 2011; also: % is scaled to controls: 0 for no effect and ±100 for the full control effect; nearly all actives have a fitted effect of over 75% in size
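Readings reflect AlphaScreen signal from monomethyl-H3K9 antibody detection. HMT at 20 nM; substrate b-H3K9 500 nM; cofactor SAM 20 uM; 2 h RT reaction; compounds tested as titrations in qHTS with 15 min preincubation.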
Active calls of the source: *; [ ] = remark or other dose. Shown are actives, neighbours in structure and some others; about 12% of the full set was active somewhere. Calls follow the shape of the dose curve; as a rule, active = well fitted curve in the direction sought with a large enough effect; inconclusive = small, poorly fitted or top-dose-only effect, or another doubt; inactive = no such curve, though single readings can be large; an effect the other way counts as inactive or inconclusive. Potency is read from the fitted curve at half-maximal effect.

CCOC(=O)c1cc2occc2n1CC(=O)Nc1ccc(OC)cc1OC was read as Sfp inh -11.4%, HP1b chromo inh -6.9%, L3MBTL1 block -8.2%, JMJD2A Tudor inh inconclusive, BAZ2B block inconclusive and G9a inh 39.8µM*.
CN1CCC(N(C)CC(=O)Nc2ccc3c(c2)OC(F)(F)O3)CC1 was read as Sfp inh 50.1µM*, HP1b chromo inh inconclusive, L3MBTL1 block -17.8%, JMJD2A Tudor inh 2µM* and BAZ2B block 44.7µM*.
Screening CC(=O)c1cc(C(=O)Nc2cccc(C)c2)c2ccccn12 returned HP1b chromo inh 16.0%, JMJD2A Tudor inh -14.0%, BAZ2B block 2.8% and G9a inh 1.8%[59 µM].
Screening O=C(NCCc1ccccc1)NC1CCCCC1 returned Sfp inh 13.1%, HP1b chromo inh 25.0%, L3MBTL1 block 5.9%, JMJD2A Tudor inh 0.0%, BAZ2B block 10.5% and G9a inh 4.8%[12.7 µM].
CC(=O)[C@@H]1[C@@H]2C(=O)N(c3ccccc3F)C(=O)[C@@H]2[C@H]2c3ccccc3C=NN12 was read as Sfp inh -12.2%, HP1b chromo inh 35.7%, L3MBTL1 block -3.4%, JMJD2A Tudor inh -11.5%, BAZ2B block -1.7% and G9a inh 50.1µM*.
CCCOC(=O)c1c(NC(=O)C2C3C=CC(C3)C2C(=O)O)sc2c1CCC(C)C2 (stereo not drawn) was read as Sfp inh 39.8µM*, HP1b chromo inh inconclusive, L3MBTL1 block -1.1%, JMJD2A Tudor inh 28.2µM*, BAZ2B block inconclusive and G9a inh 8.91µM*.
O=C(O)CSc1c2c(nc3cc(C(=O)Nc4ccc(F)c(Cl)c4)ccc13)CCC2 was read as HP1b chromo inh -1.5%, JMJD2A Tudor inh inconclusive, BAZ2B block 79.4µM* and G9a inh -32.8%[59 µM].
`Cn1c(N/N=C/c2cccs2)cc(=O)n(C)c1=O` gave Sfp inh -16.6%, HP1b chromo inh 35.3%, JMJD2A Tudor inh 7.3%, BAZ2B block -4.3% and G9a inh 50.1µM*.
For CCCCC(=O)NCCc1c(Cc2ccccc2)[nH]c2ccccc12 the results were Sfp inh -6.4% and G9a inh 12.6µM*.
For COc1ccccc1C(=O)N(CCN(C)C)c1nc2cc(C)cc(C)c2s1 the results were Sfp inh 1.7%, HP1b chromo inh 3.1%, JMJD2A Tudor inh inconclusive and G9a inh inconclusive.
Screening COC(=O)NC(c1cccc(C)c1)[C@]1(C(C)=O)CCCC1=O (stereo partly drawn) returned Sfp inh 28.7%.
COc1ccc(Cn2c(=O)[nH]c3cc(C(=O)NCCCN4CCCC4=O)ccc3c2=O)cc1 was read as Sfp inh 0.1%, HP1b chromo inh 42.6%, L3MBTL1 block 2.9%, JMJD2A Tudor inh 5.1%, BAZ2B block inconclusive and G9a inh 8.4%[2.33 µM].
Screening Cc1cc(C(=O)CSc2nnnn2C)c(C)n1Cc1ccco1 returned Sfp inh -4.6%, HP1b chromo inh 10.8%, L3MBTL1 block -23.2%, JMJD2A Tudor inh inconclusive, BAZ2B block 70.8µM* and G9a inh inconclusive.
`Cc1cccc(OCC(=O)Nc2cccc(-c3nc4ccccc4s3)c2)c1` gave HP1b chromo inh 55.8%, JMJD2A Tudor inh -2.0%, BAZ2B block 4.9% and G9a inh 12.9%[59 µM].
`O=C(O)/C=C/C(=O)Nc1ccc(Oc2ncnc3cc(Cl)ccc23)nc1` gave Sfp inh 79.4µM*, HP1b chromo inh -6.4%, L3MBTL1 block 4.0%, JMJD2A Tudor inh -20.3%, BAZ2B block -10.4% and G9a inh inconclusive.
